For 32 compounds, inhibition results are on record in PubChem BioAssay AID1259374 (The Scripps Research Institute Molecular Screening Center, 2018).

The campaign covered roughly 650,000 compounds. About 5,900 (0.91%) were called active. Many of the other results were omitted from the sample, so actives are more common in it than they were. Unmarked numbers belong to inactive results. Cut-off read from the data, not from the text of the source: active = inhibition above about 50%; inactive = the rest.

The target of this assay is Microphthalmia-associated transcription factor (Homo sapiens) (UniProt O75030). Briefly: MITF inhibitors, primary screen, biochemical, AlphaScreen, human (AID 1259374).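 Note: 0% = vehicle wells with protein.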 The following applies: AlphaScreen MITF homodimerization, bead proximity signal; at 2.6 µM; stronger effect = higher value. (Bead proximity is the source of the signal in Alpha formats.)
Chain of Microphthalmia-associated transcription factor (Homo sapiens) (O75030 whole entry, looked up): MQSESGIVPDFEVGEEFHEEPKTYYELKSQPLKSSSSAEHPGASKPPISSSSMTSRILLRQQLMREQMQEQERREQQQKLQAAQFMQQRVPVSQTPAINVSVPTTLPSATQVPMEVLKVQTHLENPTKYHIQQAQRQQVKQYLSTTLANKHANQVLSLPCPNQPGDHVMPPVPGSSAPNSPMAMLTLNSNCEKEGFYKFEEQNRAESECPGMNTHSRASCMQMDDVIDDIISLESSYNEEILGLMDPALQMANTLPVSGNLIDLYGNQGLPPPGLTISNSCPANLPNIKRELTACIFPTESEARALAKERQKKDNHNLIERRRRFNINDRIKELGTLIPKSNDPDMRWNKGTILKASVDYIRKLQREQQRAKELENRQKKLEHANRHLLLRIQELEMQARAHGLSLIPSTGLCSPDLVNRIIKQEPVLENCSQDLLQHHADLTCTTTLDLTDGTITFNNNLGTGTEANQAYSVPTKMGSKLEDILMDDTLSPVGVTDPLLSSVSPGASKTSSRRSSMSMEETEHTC
For the compound `COCCCN(C(=O)c1cc2ccccc2o1)C1(C(=O)Nc2ccccc2)CCCC1`, the inhibition is 6.26%.
Regarding `CCN(CC)CCN(CC)Cc1c(F)cccc1F`, the inhibition is 6.2%.
In the case of `CCCS(=O)(=O)N1CCN=C1SCc1cccc(Cl)c1`, the inhibition was 18.8%.
The value for `O=c1cc(Cc2n[nH]c(=S)n2-c2ccc(F)cc2)[nH]c(=O)[nH]1` was 8.67%; that for `O=C(c1ccc2c(c1)C(=O)N(Cc1cccnc1)C2=O)c1ccc2c(c1)C(=O)N(Cc1cccnc1)C2=O` was 104% (active); that for `Cc1ccc2c(=O)c(CN3CCN(C)CC3)c(C)[nH]c2c1C` was 10%.
In the case of `COc1ccc(Cn2nnc(C(=O)Nc3cccc(Cl)c3)c2N)cc1`, the inhibition is 61.4% (active).
The value for `c1ccc(-c2ccc(OCCCNCCN3CCOCC3)cc2)cc1` was -7.58%; that for `O=S(=O)(c1ccc(Br)c2ccccc12)N1CCN(Cc2ccccc2)CC1` was 7.47%; that for `CCOc1ccc(-c2cc(N)n(S(=O)(=O)c3ccc(C)cc3)n2)cc1` was -6.9%.
As for `CCN(CCCNC(=O)CCCn1c(=S)[nH]c2cc3c(cc2c1=O)OCO3)c1cccc(C)c1`, the figure is 2.49%.
As for `CCCCN(CC)C(=O)c1c[nH]c2ccc(S(=O)(=O)N(C)c3ccc(CC)cc3)cc2c1=O`, the figure is 1.47%.
Take `Cc1nccn1CCNC(=O)Cn1nnnc1CN1CCCCCC1`: the inhibition is 0.85%.
Turning to `Cc1nc2sc3c(c2c(=O)n1/N=C/c1ccccc1[N+](=O)[O-])CCCC3`, the inhibition was -7.66%.
The value for `O=S(=O)(c1cc(Br)ccc1Br)N1CCN(CCO)CC1` was 7.82%; that for `Cn1c(C(=O)O)c(CC(=O)Nc2ccc(F)cc2)c2ccccc21` was -7.75%.
The value for `O=c1c2ccccc2nc(-c2ccc(Cl)cc2)n1CCCCOc1ccccc1F` was -6.63%; that for `Cc1cc(C)c(S(=O)(=O)N(C)CCO)cc1N(C)S(=O)(=O)c1ccc(Cl)cc1` was -12%; that for `CC(=O)Oc1ccc(C(=O)N2CCN(Cc3ccc4c(c3)OCO4)CC2)cc1` was -6.96%.
The value for `CN(Cc1ccccc1)C(=O)CCC1CCN(C(=O)CCc2ccccn2)CC1` was -1.89%; that for `COc1ccc(C(=O)CCNC(Cc2cnc[nH]2)C(=O)O)cc1` (configuration not stated) was 34.2%; that for `O=C(CSc1nc2ccsc2c(=O)n1-c1ccc(Cl)cc1)N1CCCC1` was -8.93%.
`O=C1NC(=S)N(c2ccccc2)C(=O)/C1=C/c1ccccc1`: the inhibition is 17.4%.
On to `COc1ccc2c(c1)CC(C(=O)Nc1ccc(-c3ccncc3)cc1Oc1ccccc1)CO2` (configuration not stated), for which the inhibition is 12.9%.
The value for `COc1ccccc1NC1=C/C(=N/S(=O)(=O)c2ccc(F)cc2)c2ccccc2C1=O` was 67.4% (active); that for `COc1cccc(CN2CCOCC2)c1OC` was -5.85%.
The value for `CN1CCC(N2CCN(c3ccccc3Cl)CC2)CC1` was 55.2% (active); that for `CCc1ccc(NC(=O)CS(=O)CC(=O)NCCCc2ccccc2)cc1` (configuration not stated) was 60.7% (active).
On to `CCOc1cc(CN2CCC(C(=O)NCCc3ccccc3)CC2)ccc1O`, for which the inhibition was -1.67%.
With `O=C(NCCc1ccc(O)cc1)C1CCN(c2ccc(Nc3ccc4ncccc4c3)nn2)CC1`, the inhibition is 14.1%.
The value for `COc1ccc(C(=O)N/C(=C\c2cccc([N+](=O)[O-])c2)C(=O)NC(CC(C)C)C(=O)O)cc1` (configuration not stated) was -8.1%; that for `Cc1cc(OCCN2CCN(C)CC2)ccc1C(C)C` was 59.4% (active).

By inhibition is commonly meant the change of the read-out against control, counted positive when it falls.
